# Values joined by “and” are separate entries in the source; they are usually repeats but may differ in a detail not shown here. Equal values may be shown once. Out of some 1,000 compounds screened, about 250 (25%) were called active. Roughly 31% stayed inconclusive and do not appear here. The list is a sample of the results. Measured potencies and affinities stand elsewhere. Values without a mark were called inactive. No rule for the calls is given here. Numbered stars: 1 amine (or outer) side, 2 acyl side, 3 side chain; on linkers, the order of the positions; unused ones are H or OH. Bridge positions count the residues as written; N and C are the ends. Square brackets hold non-standard residues; d marks the D form. Peptide text beside a SMILES is read from it. * marks the point of attachment. ξ: configuration not given here. pTerphenylCO(4''-OnC5H11) = CCCCCOc1ccc(-c2ccc(-c3ccc(C(=O)*)cc3)cc2)cc1; ξOrn(4,5-diOH) = O=C(C(CC(O)C(O)N[*:3])N[*:1])[*:2]; ξhTyr(βξ-OH,γξ-OH) = NC(C(=O)O)C(O)C(O)c1ccc(O)cc1; ξPro(3ξ-OH,4ξ-Me) = CC1CNC(C(=O)O)C1O; Hyp = O=C(O)[CH]1C[CH](O)CN1
# Test: compound activity on host-cell Toxoplasma growth – dose response (AID 1259420);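 also: host cells were HeLa; final incubation lasted 72 hours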
# Conditions: Toxoplasma gondii growth in host cells, no IFN-gamma
smiles,measurement,setting,value
COc1ccc(CN2C[C@@H]3C[C@H](C(=O)Nc4ccccc4)[C@@H](C2)O3)cc1,max activity,at 19.5 µM unless noted,24.7%
CCCNC(=O)C[C@H]1CC[C@@H]2[C@H](COC[C@H](O)CN2C(=O)Nc2ccc(Cl)c(Cl)c2)O1,max activity,at 19.5 µM unless noted,22.5%
CCCNC(=O)[C@@H]1[C@@H](CO)[C@@H]2Cn3c(ccc(C4=CCCCC4)c3=O)[C@@H]2N1Cc1ccccc1F,max activity,at 19.5 µM unless noted,15.2%
O=C(c1ccc[nH]1)N1CCC2(CC1)COCCN(c1ncccn1)C2,max activity,at 10 µM,-14%
same,max activity,at 19.5 µM,9.97%
CC(C)CCN1Cc2c(C(=O)NC3CCCCC3)ncn2-c2ccccc2S1(=O)=O,max activity,at 19.5 µM unless noted,17.3%
CO[C@@H]1CCN(c2ncccn2)C[C@@H]1Cc1cccc(C)c1,max activity,at 19.5 µM unless noted,13.3%
"CCCCCOc1ccc(-c2ccc(-c3ccc(C(=O)NC4CC(O)C(O)NC(=O)C5C(O)C(C)CN5C(=O)C(C(C)O)NC(=O)C(C(O)C(O)c5ccc(O)cc5)NC(=O)C5CC(O)CN5C(=O)C(C(C)O)NC4=O)cc3)cc2)cc1 (stereo not drawn) ({pTerphenylCO(4''-OnC5H11)}-[ξOrn(4,5-diOH)]T[Hyp][ξhTyr(βξ-OH,γξ-OH)]T[ξPro(3ξ-OH,4ξ-Me)]; lactam 1-C; configuration not given here)",max activity,at 19.5 µM unless noted,7.96% [at 0.6 µM]
O=C1N(c2ccccc2)c2ccccc2C1(Cc1ccncc1)Cc1ccncc1,max activity,at 19.5 µM unless noted,-9.88% [at 5 µM]
C/C=C/c1ccc(C2[C@H]3CNC[C@@H]2N3S(=O)(=O)c2ccccc2C)cc1 (some centres undefined),max activity,at 19.5 µM unless noted,20.6%
O=C(C[C@H]1CC[C@H]2[C@@H](COC[C@@H](O)CN2Cc2cc(F)ccc2F)O1)NCc1ccc(Oc2ccccc2)cc1,max activity,at 19.5 µM unless noted,24%
O=C(C[C@H]1CC[C@H]2[C@@H](COC[C@H](O)CN2S(=O)(=O)c2ccccc2)O1)NCC1CCCCC1,max activity,at 19.5 µM unless noted,-7.1% [at 0.3 µM]
O=C(C[C@@H]1CC[C@H]2[C@@H](COC[C@H](O)CN2Cc2ccc(Oc3ccccc3)cc2)O1)N1CCN(c2ccccc2)CC1,max activity,at 19.5 µM unless noted,-11.8% [at 1.2 µM]
O=C(C[C@@H]1CC[C@@H]2[C@H](COC[C@@H](O)CN2C(=O)Nc2cc(Cl)cc(Cl)c2)O1)N1CCOCC1,max activity,at 19.5 µM unless noted,-20.4% [at 10 µM]
O=C(C[C@@H]1CC[C@@H]2[C@H](COC[C@H](O)CN2S(=O)(=O)c2ccccc2F)O1)N1CCC(Cc2ccccc2)CC1,max activity,at 19.5 µM unless noted,-4.67% [at 0.3 µM]
O=C(C[C@H]1CC[C@@H]2[C@H](COC[C@@H](O)CN2Cc2ccc(Oc3ccccc3)cc2)O1)N1CCN(c2ccccc2)CC1,max activity,at 19.5 µM unless noted,17.6%
CCCNC(=O)C[C@H]1CC[C@H]2[C@@H](COC[C@@H](O)CN2C(=O)Nc2ccc(Cl)c(Cl)c2)O1,max activity,at 19.5 µM unless noted,-10.6% [at 10 µM]
O=C(C[C@H]1CC[C@@H]2[C@H](COC[C@H](O)CN2Cc2cc(F)ccc2F)O1)NCc1ccc(Oc2ccccc2)cc1,max activity,at 19.5 µM unless noted,29.1% [at 10 µM]
O=C(C[C@H]1CC[C@H]2[C@@H](COC[C@H](O)CN2Cc2ccc(Oc3ccccc3)cc2)O1)N1CCN(c2ccccc2)CC1,max activity,at 19.5 µM unless noted,19.6%
CCCNC(=O)[C@H]1[C@H](CO)[C@H]2Cn3c(ccc(C4=CCCCC4)c3=O)[C@H]2N1Cc1ccccc1F,max activity,at 19.5 µM unless noted,26.7%
CCC(=O)N1CC(=O)N2[C@@H](CO)[C@H](c3ccc(C#CCC(C)C)cc3)[C@@H]2C1,max activity,at 19.5 µM unless noted,-4.73% [at 2.6 µM]
N#Cc1ccc(-c2ccc(C3[C@@H]4CN(C(=O)C5CCCCC5)C[C@H]3N4)cc2)cc1 (some centres undefined),max activity,at 19.5 µM unless noted,18.4%
COc1cccc(-c2ccc(C3[C@@H]4CN(C(=O)C5CCCCC5)C[C@H]3N4)cc2)c1 (some centres undefined),max activity,at 19.5 µM unless noted,23.3%
CS(=O)(=O)N1C[C@@H]2N[C@H](C1)[C@@H]2c1ccc(-c2ccccc2)cc1,max activity,at 19.5 µM unless noted,14.6% [at 2.6 µM]
COc1cccc(-c2ccc(C3[C@@H]4CN(Cc5ccccn5)C[C@H]3N4)cc2)c1 (some centres undefined),max activity,at 19.5 µM unless noted,36.5%
Cc1ccccc1-c1ccc(C2[C@@H]3CN(Cc4cncnc4)C[C@H]2N3)cc1 (some centres undefined),max activity,at 19.5 µM unless noted,-6.61% [at 10 µM]
COc1cc(CN2C[C@@H]3N[C@H](C2)C3c2ccc(-c3ccc(C#N)cc3)cc2)cc(OC)c1 (some centres undefined),max activity,at 19.5 µM unless noted,9.2% [at 10 µM]
Cn1cnc(S(=O)(=O)N2C[C@@H]3N[C@H](C2)C3c2ccc(-c3ccccc3F)cc2)c1 (some centres undefined),max activity,at 2.35 µM,9.35%
same,max activity,at 19.5 µM,18.7%
N#Cc1ccc(-c2ccc(C3[C@@H]4CN(S(=O)(=O)c5ccc(F)cc5)C[C@H]3N4)cc2)cc1 (some centres undefined),max activity,at 19.5 µM unless noted,31.5% and 12.6% and 34.4%
O=C1CC2C(CCN2Cc2ccc(F)cc2)N1CCN1CCOCC1 (centres undefined),max activity,at 19.5 µM unless noted,-8.01% [at 5 µM]
O=C(Cc1ccccn1)N1CC(=O)N2[C@H](C1)[C@@H](c1ccc(C#CCC3CCCC3)cc1)[C@@H]2CO,max activity,at 19.5 µM unless noted,30% [at 21 µM]
COC[C@H](N)C(=O)N1CCC(Cc2nnc(SC)n2C)CC1,max activity,at 19.5 µM unless noted,7.97% [at 0.16 µM]
CCCNC(=O)[C@@H]1[C@@H](CO)[C@@H]2Cn3c(ccc(/C=C/c4ccccc4)c3=O)[C@@H]2N1CC1CC1,max activity,at 19.5 µM unless noted,-5.81% [at 10 µM]
